Assay [1] in a line: NCI Yeast Anticancer Drug Screen. Data for the rad50 strain (AID 155).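 Also: 0% = growth of vehicle-only cultures of the same strain.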 Conditions: S. cerevisiae rad50 strain growth inhibition, active compounds read high. The gist of the method:
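Compounds were tested on a yeast strain with an engineered DNA damage repair alteration; the reported value is growth inhibition normalised to vehicle treatment.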

Assay [2] is described as follows: NCI Yeast Anticancer Drug Screen. Data for the mec2-1 strain (AID 157). The conditions noted are these: S. cerevisiae mec2-1 strain, active compounds read high. A digest of the protocol: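 Readout is yeast growth inhibition, normalised to vehicle-treated controls, in the mec2-1 strain exposed to compound.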
Assay [3] can be described thus: NCI Yeast Anticancer Drug Screen. Data for the sgs1 mgt1 strain (AID 161).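 Also: 0% = growth of cultures given vehicle only.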 The conditions noted are these: S. cerevisiae sgs1 mgt1 strain, active compounds read high. The gist of the method: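 This yeast growth screen uses a strain with defined DNA-repair lesions; compound-treated growth is compared with vehicle-treated growth.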
The nature of assay [4]: NCI Yeast Anticancer Drug Screen. Data for the cln2 rad14 strain (AID 165).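 Also: 0% = growth equal to vehicle treated cultures.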 Conditions: S. cerevisiae cln2 rad14 strain, active compounds read high. The gist of the method: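 Relative to vehicle controls, growth inhibition of compound-treated cln2 rad14 yeast was recorded.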
A short description of assay [5]: NCI Yeast Anticancer Drug Screen. Data for the bub3 strain (AID 167). Conditions: S. cerevisiae bub3 mutant strain, active compounds read high. The gist of the method: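 Growth of a checkpoint-deficient yeast mutant is measured after compound exposure. Values represent inhibition relative to vehicle.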
The nature of assay [6]: NCI Yeast Anticancer Drug Screen. Data for the mlh1 rad18 strain (AID 175). The conditions noted are these: S. cerevisiae mlh1 rad18 strain growth inhibition, active compounds read high. The gist of the method: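 Test agents were incubated with a yeast strain of defined genotype (DNA damage repair defect). Inhibition of growth was derived by comparison with vehicle-exposed cultures.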

Where [7] appears, read: at 5.0 µM (retest, dose inferred, filed as 0.5).
Where [8] appears, read: at 50.0 µM (retest, dose inferred, filed as 5.0).

Compounds without any hit were thinned out: in the full panel of roughly 79,000, 15% have a hit. Values without a mark were called inactive. Activity calls are given as the source filed them. Rule as the data show it: active = growth inhibition above about 70%; inactive = the rest.

As for `[N-]=[N+]=Nc1ccc(SN2C(=O)c3ccccc3C2=O)cc1`, the growth inhibition was 29% in assay [1] (setting [7]); 98% (active) in assay [1] (setting [8]); 90.7% (active) in assay [1] (at 50.0 µM); 23% in assay [2] (setting [7]); 95% (active) in assay [2] (setting [8]); 88.4% (active) in assay [2] (at 50.0 µM). Besides, the growth inhibition was 6% in assay [3] (setting [7]); 98% (active) in assay [3] (setting [8]); 92.5% (active) in assay [3] (at 50.0 µM); 3% in assay [4] (setting [7]); 67% in assay [4] (setting [8]); 63.1% in assay [4] (at 50.0 µM). Also, the growth inhibition is 1% in assay [5] (setting [7]); 44% in assay [5] (setting [8]); 95.4% (active) in assay [5] (at 50.0 µM); 10% in assay [6] (setting [7]); 95% (active) in assay [6] (setting [8]); 73.3% (active) in assay [6] (at 50.0 µM).

`Cc1ccc(N2CCN(c3c(N)cncc3Br)CC2)cc1`: the growth inhibition is -4% in assay [1] (setting [7]); -4% in assay [1] (setting [8]); 94% (active) in assay [1] (at 50.0 µM); 6% in assay [2] (setting [7]); 14% in assay [2] (setting [8]); 97.3% (active) in assay [2] (at 50.0 µM). In addition, the growth inhibition is 0% in assay [3] (setting [7]); 18% in assay [3] (setting [8]); 92.8% (active) in assay [3] (at 50.0 µM); 0% in assay [4] (setting [7]); -15% in assay [4] (setting [8]); 46.5% in assay [4] (at 50.0 µM). For the same molecule, the growth inhibition in assay [5] (setting [7]) is 19%; in assay [5] (setting [8]), 71% (active); in assay [5] (at 50.0 µM), 96% (active); in assay [6] (setting [7]), -4%; in assay [6] (setting [8]), -1%; in assay [6] (at 50.0 µM) it was 90.8% (active).

Consider `COc1ccc(N=Nc2ccc3oc(=O)c(C(=O)Nc4ccc(Cl)cc4)cc3c2)cc1`, for which the growth inhibition was 29% in assay [1] (setting [7]); 98% (active) in assay [1] (setting [8]); 98.5% (active) in assay [1] (at 50.0 µM); 16% in assay [2] (setting [7]); 98% (active) in assay [2] (setting [8]); 98.9% (active) in assay [2] (at 50.0 µM). The growth inhibition in assay [3] (setting [7]) was 0%; in assay [3] (setting [8]) it was 98% (active); in assay [3] (at 50.0 µM), 98.3% (active); in assay [4] (setting [7]) it was 16%; in assay [4] (setting [8]), 98% (active); in assay [4] (at 50.0 µM), 98.3% (active). Moreover, the growth inhibition was 14% in assay [5] (setting [7]); 97% (active) in assay [5] (setting [8]); 98.8% (active) in assay [5] (at 50.0 µM); 33% in assay [6] (setting [7]); 99% (active) in assay [6] (setting [8]); 98.7% (active) in assay [6] (at 50.0 µM).

For the molecule `CN(C)c1ccc(C(c2ccc(N(C)C)cc2)c2ccc3c(c2)OCO3)cc1`, the growth inhibition in assay [1] (setting [7]) was 98% (active); in assay [1] (setting [8]), 66%; in assay [1] (at 50.0 µM), 95% (active); in assay [2] (setting [7]), 99% (active); in assay [2] (setting [8]), 62%; in assay [2] (at 50.0 µM), 94% (active). The growth inhibition in assay [3] (setting [7]) is 97% (active); in assay [3] (setting [8]), 85% (active); in assay [3] (at 50.0 µM), 95.8% (active); in assay [4] (setting [7]), 98% (active); in assay [4] (setting [8]) it was 32%; in assay [4] (at 50.0 µM), 88.8% (active). Besides, the growth inhibition was 99% (active) in assay [5] (setting [7]); 81% (active) in assay [5] (setting [8]); 90% (active) in assay [5] (at 50.0 µM); 98% (active) in assay [6] (setting [7]); 90% (active) in assay [6] (setting [8]); 91.6% (active) in assay [6] (at 50.0 µM).

On to `NC(Cc1ccnnc1)C(=O)O` (stereo not given), for which the growth inhibition in assay [1] (setting [7]) is -10%; in assay [1] (setting [8]), -5%; in assay [1] (at 50.0 µM), -8.6%; in assay [2] (setting [7]), 10%; in assay [2] (setting [8]), -7%; in assay [2] (at 50.0 µM) it was -36.4%. For the same molecule, the growth inhibition was -7% in assay [3] (setting [7]); -10% in assay [3] (setting [8]); -36.2% in assay [3] (at 50.0 µM); -7% in assay [4] (setting [7]); -11% in assay [4] (setting [8]); 29.1% in assay [4] (at 50.0 µM). Also, the growth inhibition in assay [5] (setting [7]) was -13%; in assay [5] (setting [8]), -9%; in assay [5] (at 50.0 µM), -22.9%; in assay [6] (setting [7]) it was -16%; in assay [6] (setting [8]), -17%; in assay [6] (at 50.0 µM) it was -14.9%.

Regarding `C=C(Cl)C(=NC(C)(C)C)Nc1ccccc1Cl`, the growth inhibition in assay [1] (setting [7]) was 21%; in assay [1] (setting [8]) it was 42%; in assay [1] (at 50.0 µM) it was 66.4%; in assay [2] (setting [7]) it was 14%; in assay [2] (setting [8]) it was 35%; in assay [2] (at 50.0 µM) it was 59.5%. The growth inhibition was 16% in assay [3] (setting [7]); 40% in assay [3] (setting [8]); 63.1% in assay [3] (at 50.0 µM); 31% in assay [4] (setting [7]); 33% in assay [4] (setting [8]); 50.8% in assay [4] (at 50.0 µM). Also, the growth inhibition in assay [5] (setting [7]) is 14%; in assay [5] (setting [8]) it was 32%; in assay [5] (at 50.0 µM), 53.2%; in assay [6] (setting [7]) it was 27%; in assay [6] (setting [8]), 53%; in assay [6] (at 50.0 µM), 85.8% (active).

With `CSC(=Nc1ccc(Cl)cc1)N1CC=Cc2ccccc21`, the growth inhibition in assay [1] (setting [7]) was 2%; in assay [1] (setting [8]), -1%; in assay [1] (at 50.0 µM), -1.85%; in assay [2] (setting [7]), -13%; in assay [2] (setting [8]), 12%; in assay [2] (at 50.0 µM) it was 5.85%. For the same molecule, the growth inhibition in assay [3] (setting [7]) was -15%; in assay [3] (setting [8]) it was 23%; in assay [3] (at 50.0 µM) it was 43.4%; in assay [4] (setting [7]), 9%; in assay [4] (setting [8]) it was -4%; in assay [4] (at 50.0 µM), 42.8%. For the same molecule, the growth inhibition in assay [5] (setting [7]) was 49%; in assay [5] (setting [8]), 82% (active); in assay [5] (at 50.0 µM), 81.8% (active); in assay [6] (setting [7]), 0%; in assay [6] (setting [8]), -1%; in assay [6] (at 50.0 µM), 12.3%.

As to `c1cc2cc(Cc3ccc4[nH]ccc4c3)ccc2[nH]1`, the growth inhibition was 21% in assay [1] (setting [7]); 26% in assay [1] (setting [8]); 12.2% in assay [1] (at 50.0 µM); 21% in assay [2] (setting [7]); 36% in assay [2] (setting [8]); 11.4% in assay [2] (at 50.0 µM). Moreover, the growth inhibition is 25% in assay [3] (setting [7]); 19% in assay [3] (setting [8]); 13% in assay [3] (at 50.0 µM); 16% in assay [4] (setting [7]); 10% in assay [4] (setting [8]); -1.1% in assay [4] (at 50.0 µM). Also, the growth inhibition is 12% in assay [5] (setting [7]); 16% in assay [5] (setting [8]); 43.2% in assay [5] (at 50.0 µM); 32% in assay [6] (setting [7]); 41% in assay [6] (setting [8]); 92.2% (active) in assay [6] (at 50.0 µM).

As to `CCS(=O)(=O)c1ccc(NC(=O)OC2CC(C)CCC2C(C)C)cc1` (stereo not given), the growth inhibition in assay [1] (setting [7]) was 14%; in assay [1] (setting [8]), 90% (active); in assay [1] (at 50.0 µM), 90.5% (active); in assay [2] (setting [7]) it was 18%; in assay [2] (setting [8]), 94% (active); in assay [2] (at 50.0 µM), 91.6% (active). Besides, the growth inhibition in assay [3] (setting [7]) was 15%; in assay [3] (setting [8]) it was 91% (active); in assay [3] (at 50.0 µM), 89.5% (active); in assay [4] (setting [7]), 12%; in assay [4] (setting [8]), 91% (active); in assay [4] (at 50.0 µM), 86.7% (active). Besides, the growth inhibition is 11% in assay [5] (setting [7]); 94% (active) in assay [5] (setting [8]); 90.8% (active) in assay [5] (at 50.0 µM); 20% in assay [6] (setting [7]); 92% (active) in assay [6] (setting [8]); 92.1% (active) in assay [6] (at 50.0 µM).

As for `CCC(O)C(O)(c1ccccc1)c1nc2ccccc2s1` (stereo not given), the growth inhibition in assay [1] (setting [7]) is -9%; in assay [1] (setting [8]) it was 15%; in assay [1] (at 50.0 µM) it was 6.75%; in assay [2] (setting [7]), 5%; in assay [2] (setting [8]), 11%; in assay [2] (at 50.0 µM), 5.9%. Also, the growth inhibition in assay [3] (setting [7]) was -7%; in assay [3] (setting [8]), 23%; in assay [3] (at 50.0 µM), 14%; in assay [4] (setting [7]) it was 7%; in assay [4] (setting [8]), 9%; in assay [4] (at 50.0 µM), 2.2%. Moreover, the growth inhibition in assay [5] (setting [7]) is -7%; in assay [5] (setting [8]), -12%; in assay [5] (at 50.0 µM), -2.65%; in assay [6] (setting [7]), 0%; in assay [6] (setting [8]), 15%; in assay [6] (at 50.0 µM), 15.1%.

The values above are taken from PubChem BioAssay (NCI).
